This is part of a sample that, as a whole, favours compounds with a hit. Of some 79,000 tested, about 15% had one in any assay. Values without a mark were called inactive. Calls of active or inactive are those of the source. Cut-off read from the data, not from the text of the source: active = growth inhibition above about 70%; inactive = the rest. Where a SMILES comes first, the peptide text is derived from it. [ ]: non-standard residue; d: D form. ξ: configuration not given here. ξH = NC(Cc1c[nH]cn1)C(=O)O

Assay [1] can be described thus: NCI Yeast Anticancer Drug Screen. Data for the rad50 strain (AID 155).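 Note: 0% = growth of vehicle-only cultures of the same strain.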 The conditions noted are these: S. cerevisiae rad50 strain growth inhibition; at 50.0 µM; stronger effect = higher value. In short, it runs like this:
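Readout: growth inhibition relative to vehicle-treated cultures. Compound exposure was carried out in a genetically defined yeast strain deficient in DNA damage repair.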

The nature of assay [2]: NCI Yeast Anticancer Drug Screen. Data for the sgs1 mgt1 strain (AID 161).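 Note: 0% = growth of cultures given vehicle only.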 The conditions noted are these: S. cerevisiae sgs1 mgt1 strain, at 50.0 µM, stronger effect = higher value. In outline:
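Yeast cells carrying a defined DNA-repair defect were exposed to test compounds. Growth inhibition was measured relative to vehicle-treated controls.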

Assay [3] is described as follows: NCI Yeast Anticancer Drug Screen. Data for the cln2 rad14 strain (AID 165).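 Note: 0% = growth equal to vehicle treated cultures.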 The settings on record: S. cerevisiae cln2 rad14 strain, at 50.0 µM, stronger effect = higher value. In short, it runs like this:
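Readout is yeast growth inhibition versus vehicle-treated controls, using a strain with cln2 and rad14 alterations exposed to compound.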

The nature of assay [4]: NCI Yeast Anticancer Drug Screen. Data for the bub3 strain (AID 167). The conditions noted are these: S. cerevisiae bub3 mutant strain, at 50.0 µM, stronger effect = higher value. In short, it runs like this:
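Readout: yeast growth inhibition, expressed relative to vehicle-only wells. The test organism is a mutant strain from a panel with lesions in DNA repair or checkpoint genes.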

A short description of assay [5]: NCI Yeast Anticancer Drug Screen. Data for the mlh1 rad18 strain (AID 175). The conditions noted are these: S. cerevisiae mlh1 rad18 strain growth inhibition; at 50.0 µM; stronger effect = higher value. In short, it runs like this:
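Genetically defined yeast (DNA repair-deficient) exposed to compounds; growth inhibition determined relative to vehicle.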

As to `CC(C)NC(=O)OCc1c(COC(=O)NC(C)C)c(S(C)(=O)=O)n2c1CCC2`, the growth inhibition was 3.65% in assay [1]; -15.3% in assay [2]; 7.9% in assay [3]; -1.3% in assay [4]; 6.8% in assay [5].

Take `CC(=O)n1cc(CS)c(=O)[nH]c1=O`: the growth inhibition is -6.2% in assay [1]; -2.5% in assay [2]; -15.2% in assay [3]; -2.6% in assay [4]; -19.4% in assay [5].

Regarding `N#Cc1c(N)nc(N)nc1Nc1ccc(Cl)cc1`, the growth inhibition is 13.6% in assay [1]; 9.25% in assay [2]; 26.9% in assay [3]; -5.8% in assay [4]; 25.6% in assay [5].

On to `Cc1ccc(S(=O)(=O)OCCN(CCO)c2cn(C(c3ccccc3)(c3ccccc3)c3ccccc3)c(=O)n(C(c3ccccc3)(c3ccccc3)c3ccccc3)c2=O)cc1`, for which the growth inhibition in assay [1] is -2.1%; in assay [2] it was 3.7%; in assay [3], -6.8%; in assay [4], -4.3%; in assay [5], 24.3%.

For the molecule `O=NC1CCCCC1Cl` (stereo not given), the growth inhibition is 3% in assay [1]; 4.6% in assay [2]; -4.45% in assay [3]; 7.05% in assay [4]; 2.55% in assay [5].

For `COC1(OC)C2(Cl)C(Cl)=C(Cl)C1(Cl)C1CCCCCC12` (stereo not given), the growth inhibition in assay [1] was -4.95%; in assay [2] it was 1.85%; in assay [3], -60.7%; in assay [4], -8.4%; in assay [5], 8.15%.

As for `Cc1cc(N(CCC#N)CCC#N)ccc1/C(N=Nc1cccc(Cl)c1)=N/NC(=O)c1cc(Cl)ccc1O`, the growth inhibition in assay [1] was 21%; in assay [2] it was 26.8%; in assay [3], 10.3%; in assay [4], 33.6%; in assay [5], -59.4%.

Regarding `O=C1CSC(c2cccc(O)c2O)N1c1nncs1` (stereo not given), the growth inhibition is 1.35% in assay [1]; 1.85% in assay [2]; -6.9% in assay [3]; 5.9% in assay [4]; -5.35% in assay [5].

Turning to `CCOC(=O)c1ccc(NCc2cccc([N+](=O)[O-])c2)cc1`, the growth inhibition in assay [1] is 10.2%; in assay [2] it was 10.4%; in assay [3], 0.45%; in assay [4], 73.8% (active); in assay [5], 31.6%.

As to `O=C1C2=C(Nc3cc(Cl)ccc3N2)OC1c1c[nH]c2ccc(COc3ccccc3)cc12` (stereo not given), the growth inhibition in assay [1] was -22.4%; in assay [2] it was -1.55%; in assay [3], 30.4%; in assay [4], -15%; in assay [5], -4.1%.

For the molecule `O=C(NC(=S)Nc1ccc2ccccc2c1)c1ccc(Cl)cc1Cl`, the growth inhibition in assay [1] is -1.45%; in assay [2], 28.2%; in assay [3], -10.6%; in assay [4], 23.4%; in assay [5] it was -41.1%.

As for `O=c1cc(-c2cccs2)ss1`, the growth inhibition in assay [1] was 18.4%; in assay [2], -0.65%; in assay [3], -34.6%; in assay [4], 13.8%; in assay [5] it was 25%.

Turning to `Nc1c(Cl)cc2c(c1Br)C(=O)c1ccccc1C2=O`, the growth inhibition in assay [1] was 13.7%; in assay [2] it was 1.1%; in assay [3] it was 23.4%; in assay [4] it was 11.9%; in assay [5], 19.5%.

For `CCOC(=O)/C(C)=C(/O)C(=O)OCC`, the growth inhibition in assay [1] is -45.2%; in assay [2], -22%; in assay [3] it was -7.05%; in assay [4], -40.2%; in assay [5], -27.9%.

Regarding `COC(=O)CCC(=O)c1ccc2c(c1)CC1(C2)Cc2ccc3c(c2C1)CCCC3=O` (stereo not given), the growth inhibition is -10.9% in assay [1]; -14.1% in assay [2]; 5.9% in assay [3]; -13.6% in assay [4]; -4.25% in assay [5].

Consider `CCCCCC(=O)C(CCCC)C(=O)OCC` (stereo not given), for which the growth inhibition is -6.15% in assay [1]; -25.2% in assay [2]; 2.6% in assay [3]; -12% in assay [4]; -33.5% in assay [5].

Consider `CN(C)C(=N)N=C(N)N`, for which the growth inhibition in assay [1] was -23.2%; in assay [2], -27.6%; in assay [3], -1.8%; in assay [4] it was -42.9%; in assay [5], -21.1%.

`COc1cc(C2OCCO2)ccc1O`: the growth inhibition in assay [1] was 12.8%; in assay [2], -0.35%; in assay [3], 39%; in assay [4], 5.05%; in assay [5], -11%.

Take `CC1CCOC2(CCCCC2)O1` (stereo not given): the growth inhibition in assay [1] was -12.6%; in assay [2], -8.85%; in assay [3], -32.9%; in assay [4], -2.65%; in assay [5], 16.2%.

`COc1ccccc1NC(=O)CCl`: the growth inhibition was 17.8% in assay [1]; 24.4% in assay [2]; 18.8% in assay [3]; 28.5% in assay [4]; 36.2% in assay [5].

Turning to `O=C(O)CNC(=S)SCc1ccccc1`, the growth inhibition in assay [1] was 10%; in assay [2], -11.1%; in assay [3], -35.8%; in assay [4] it was 11.2%; in assay [5] it was 10.8%.

In the case of `NCC1CCCCO1` (stereo not given), the growth inhibition in assay [1] is 7%; in assay [2], 14.2%; in assay [3], -4.1%; in assay [4], -16.7%; in assay [5] it was -4.65%.

As to `ClCCCN1CCN(CCCCl)CC1`, the growth inhibition in assay [1] is 80.2% (active); in assay [2] it was 85% (active); in assay [3], 62.1%; in assay [4], 80.5% (active); in assay [5] it was 7.75%.

On to `CCc1nc(-c2ccccc2)nc2c1nc(-c1cccc(C)c1)n2Nc1ccccc1`, for which the growth inhibition in assay [1] was 1.45%; in assay [2], -6.15%; in assay [3], -3%; in assay [4], -1.6%; in assay [5] it was 24.1%.

Consider `CCC(CC)COC(=O)CC(C)=O`, for which the growth inhibition in assay [1] was 18.2%; in assay [2], 6.9%; in assay [3] it was 86.8% (active); in assay [4], 28.2%; in assay [5], 33.4%.

As to `O=C(O)C1Cc2c([nH]c3ccccc23)C(c2cccs2)N1` (stereo not given), the growth inhibition in assay [1] was 27.7%; in assay [2], 8.7%; in assay [3], 0.5%; in assay [4] it was -19.8%; in assay [5], 14.3%.

`S=c1ccc2ccccc2[nH]1`: the growth inhibition was -16.9% in assay [1]; -0.75% in assay [2]; -13% in assay [3]; -16.1% in assay [4]; -13.8% in assay [5].

With `CC(=O)OC1CC2CCC1(c1ccccc1)C2` (stereo not given), the growth inhibition is 0.85% in assay [1]; 0.4% in assay [2]; 14.4% in assay [3]; -1.2% in assay [4]; 3.15% in assay [5].

In the case of `CC(C)S(=O)(=O)C(C)C`, the growth inhibition was 5.1% in assay [1]; -8.65% in assay [2]; 11.7% in assay [3]; -13.6% in assay [4]; -5.85% in assay [5].

For `CC1(C)OC2(CC1C1(C)C=CC(=O)O1)CC1(O)C(CCC34CC13C(=O)OC4c1ccoc1)O2` (stereo not given), the growth inhibition in assay [1] is 17%; in assay [2] it was -10.3%; in assay [3], 24.7%; in assay [4] it was 14.9%; in assay [5], 16.8%.

Consider `NCC(=O)NC(Cc1cnc[nH]1)C(=O)NCC(=O)O` (stereo not given) (H-Gly-[ξH]-Gly-OH), for which the growth inhibition is -3.45% in assay [1]; -0.2% in assay [2]; -31.6% in assay [3]; 6.2% in assay [4]; 5.15% in assay [5].

As to `CCOC(=O)N1C(c2ccccc2)N(c2ccccc2)C(c2ccccc2)N1C(=O)OCC` (stereo not given), the growth inhibition in assay [1] was 4.7%; in assay [2], 22.9%; in assay [3] it was 3.3%; in assay [4] it was -15.6%; in assay [5], 14.8%.

`CC(C)(C)c1cc2c3c(c1)C(C(F)(F)F)(C(F)(F)F)OS3(=O)(O)OC2(C(F)(F)F)C(F)(F)F`: the growth inhibition was 22.5% in assay [1]; 15.8% in assay [2]; -2.25% in assay [3]; 4.2% in assay [4]; 39% in assay [5].

Regarding `O=[N+]([O-])C1C=Nc2ccccc2N=C1`, the growth inhibition is 19.7% in assay [1]; 18.1% in assay [2]; 21.4% in assay [3]; 5% in assay [4]; 19.6% in assay [5].

Turning to `O=c1[nH]c2ccccc2nc1/C=C(\O)c1ccc([N+](=O)[O-])cc1`, the growth inhibition was 1.55% in assay [1]; -21.6% in assay [2]; 25.7% in assay [3]; -22.4% in assay [4]; 1.6% in assay [5].

On to `CCOC(=N)c1ccc(C(=N)OCC)cc1`, for which the growth inhibition was -11.2% in assay [1]; -29.4% in assay [2]; -20.8% in assay [3]; -32.5% in assay [4]; -41.7% in assay [5].

For the molecule `Cc1cc(Cl)nc2ccc([N+](=O)[O-])cc12`, the growth inhibition in assay [1] is 5.35%; in assay [2], -5.35%; in assay [3], -18.1%; in assay [4], 14.2%; in assay [5] it was 5.5%.

Turning to `CC(=O)c1cccc2cc(CC(=O)c3ccccc3)c(=O)oc12`, the growth inhibition in assay [1] was 12.2%; in assay [2], 6.4%; in assay [3], -33.1%; in assay [4] it was 11.1%; in assay [5], 1.35%.

These data come from PubChem BioAssay (NCI).
